Experimental data published in PubChem BioAssay AID1159580 (chemical genetic matrix, 2015).
The campaign covered roughly 5,500 compounds. About 2,000 (36%) were called active. Roughly 18% stayed inconclusive and do not appear here. Rule as the data show it: active = normalized growth mostly below about 0.91 (no sharp cut-off); inconclusive = no clear call, values can overlap the other calls; inactive = mostly above about 0.92. Some of the results follow.

Assay: chemical genetic growth profiling, strain panel (AID 1159580);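 also: tested at 20 µM; growth read once vehicle control cultures reached saturation at 30 °C; 1 = growth at the plate median or of vehicle wells; lower values mean less growth of the strain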
Conditions: growth OD
[1] = S. cerevisiae deletion strains, locus YCL061C, strain MRC1, active compounds read low
[2] = S. cerevisiae deletion strains, locus YHR030C, strain SLT2, active compounds read low
[3] = S. cerevisiae deletion strains, locus YJL187C, strain SWE1, active compounds read low

Measured: normalized growth

Nc1nc(F)nc2c1ncn2[C@@H]1O[C@H](COP(=O)(O)O)[C@@H](O)[C@@H]1O
inactive: S. cerevisiae deletion strains, locus YAL021C, strain ccr4, active compounds read low 0.989 | S. cerevisiae deletion strains, locus YAL026C, strain drs2, active compounds read low 0.999 | S. cerevisiae deletion strains, locus YAL030W, strain snc1, active compounds read low 1 | S. cerevisiae deletion strains, locus YBL061C, strain skt5, active compounds read low 0.997 | S. cerevisiae deletion strains, locus YBR009C, strain hhf1, active compounds read low 1.01 | S. cerevisiae deletion strains, locus YBR023C, strain chs3, active compounds read low 0.999 | S. cerevisiae deletion strains, locus YBR171W, strain sec66, active compounds read low 1 | S. cerevisiae deletion strains, locus YBR231C, strain swc5, active compounds read low 0.999 | S. cerevisiae deletion strains, locus YBR279W, strain paf1, active compounds read low 1 | S. cerevisiae deletion strains, locus YCL011C, strain gbp2, active compounds read low 0.994 | S. cerevisiae deletion strains, locus YCL016C, strain dcc1, active compounds read low 0.997 | [1] 0.989 | S. cerevisiae deletion strains, locus YCL069W, strain vba3, active compounds read low 0.993 | S. cerevisiae deletion strains, locus YCR088W, strain abp1, active compounds read low 0.992 | S. cerevisiae deletion strains, locus YDL005C, strain med2, active compounds read low 0.984 | S. cerevisiae deletion strains, locus YDL040C, strain nat1, active compounds read low 0.997 | S. cerevisiae deletion strains, locus YDR001C, strain nth1, active compounds read low 0.993 | S. cerevisiae deletion strains, locus YDR069C, strain doa4, active compounds read low 0.997 | S. cerevisiae deletion strains, locus YDR137W, strain rgp1, active compounds read low 1 | S. cerevisiae deletion strains, locus YDR159W, strain sac3, active compounds read low 0.985 | S. cerevisiae deletion strains, locus YDR195W, strain ref2 0.968 | S. cerevisiae deletion strains, locus YDR297W, strain sur2, active compounds read low 1.01 | S. cerevisiae deletion strains, locus YDR334W, strain swr1, active compounds read low 0.991 | S. cerevisiae deletion strains, locus YDR335W, strain msn5, active compounds read low 0.997 | S. cerevisiae deletion strains, locus YDR392W, strain spt3, active compounds read low 0.976 | S. cerevisiae deletion strains, locus YEL003W, strain gim4, active compounds read low 0.995 | S. cerevisiae deletion strains, locus YEL037C, strain rad23, active compounds read low 0.993 | S. cerevisiae deletion strains, locus YEL061C, strain CIN8 (second series), active compounds read low 0.994 | S. cerevisiae deletion strains, locus YER015W, strain faa2, active compounds read low 0.995 | S. cerevisiae deletion strains, locus YER016W, strain bim1, active compounds read low 0.993 | S. cerevisiae deletion strains, locus YER111C, strain swi4, active compounds read low 1 | S. cerevisiae deletion strains, locus YER155C, strain BEM2 (second series), active compounds read low 0.993 | S. cerevisiae deletion strains, locus YFR010W, strain ubp6, active compounds read low 1.01 | S. cerevisiae deletion strains, locus YGL167C, strain pmr1, active compounds read low 0.989 | S. cerevisiae deletion strains, locus YGL173C, strain kem1, active compounds read low 1 | S. cerevisiae deletion strains, locus YGL227W, strain vid30, active compounds read low 0.992 | S. cerevisiae deletion strains, locus YGL240W, strain doc1, active compounds read low 0.984 | S. cerevisiae deletion strains, locus YGL253W, strain hxk2, active compounds read low 0.998 | S. cerevisiae deletion strains, locus YHR013C, strain ard1, active compounds read low 0.99 | S. cerevisiae deletion strains, locus YHR027C, strain rpn1, active compounds read low 0.986 | [2] 1.03 | S. cerevisiae deletion strains, locus YHR079C, strain IRE1, active compounds read low 1.04 | S. cerevisiae deletion strains, locus YHR142W, strain chs7, active compounds read low 0.991 | S. cerevisiae deletion strains, locus YJL092W, strain hpr5, active compounds read low 0.982 | S. cerevisiae deletion strains, locus YJL095W, strain BCK1 (second series), active compounds read low 0.994 | S. cerevisiae deletion strains, locus YJL095W, strain BCK1, active compounds read low 0.993 | S. cerevisiae deletion strains, locus YJL115W, strain asf1, active compounds read low 0.991 | S. cerevisiae deletion strains, locus YJL129C, strain trk1, active compounds read low 0.994 | S. cerevisiae deletion strains, locus YJL154C, strain vps35, active compounds read low 0.998 | S. cerevisiae deletion strains, locus YJL164C, strain tpk1, active compounds read low 0.982 | S. cerevisiae deletion strains, locus YJL166W, strain qcr8, active compounds read low 1 | [3] 0.989 | S. cerevisiae deletion strains, locus YJR066W, strain TOR1, active compounds read low 0.967 | S. cerevisiae deletion strains, locus YKL160W, strain elf1, active compounds read low 1 | S. cerevisiae deletion strains, locus YKR026C, strain gcn3, active compounds read low 0.977 | S. cerevisiae deletion strains, locus YKR091W, strain srl3, active compounds read low 0.997 | S. cerevisiae deletion strains, locus YLL001W, strain dnm1, active compounds read low 0.987 | S. cerevisiae deletion strains, locus YLL026W, active compounds read low 0.989 | S. cerevisiae deletion strains, locus YLL041C, strain sdh2, active compounds read low 0.997 | S. cerevisiae deletion strains, locus YLR027C, strain aat2, active compounds read low 1 | S. cerevisiae deletion strains, locus YLR113W, strain HOG1, active compounds read low 0.979 | S. cerevisiae deletion strains, locus YLR221C, strain rsa3, active compounds read low 1 | S. cerevisiae deletion strains, locus YLR258W, strain gsy2, active compounds read low 0.992 | S. cerevisiae deletion strains, locus YLR262C, strain YPT6 (second series), active compounds read low 1 | S. cerevisiae deletion strains, locus YLR320W, strain mms22, active compounds read low 0.968 | S. cerevisiae deletion strains, locus YLR342W, strain FKS1, active compounds read low 0.999 | S. cerevisiae deletion strains, locus YLR357W, strain rsc2, active compounds read low 0.994 | S. cerevisiae deletion strains, locus YLR370C, strain arc18, active compounds read low 0.998 | S. cerevisiae deletion strains, locus YLR384C, strain iki3, active compounds read low 0.982 | S. cerevisiae deletion strains, locus YML120C, strain ndi1, active compounds read low 1.01 | S. cerevisiae deletion strains, locus YMR058W, strain fet3, active compounds read low 1 | S. cerevisiae deletion strains, locus YMR125W, strain sto1, active compounds read low 0.981 | S. cerevisiae deletion strains, locus YMR129W, active compounds read low 1.01 | S. cerevisiae deletion strains, locus YMR205C, strain PFK2, active compounds read low 0.975 | S. cerevisiae deletion strains, locus YMR231W, strain pep5, active compounds read low 0.995 | S. cerevisiae deletion strains, locus YNL071W, strain lat1, active compounds read low 0.995 | S. cerevisiae deletion strains, locus YNL183C, strain NPR1, active compounds read low 0.96 | S. cerevisiae deletion strains, locus YNL209W, strain ssb2, active compounds read low 1 | S. cerevisiae deletion strains, locus YNL248C, strain rpa49, active compounds read low 0.996 | S. cerevisiae deletion strains, locus YNL322C, strain KRE1 (second series), active compounds read low 0.99 | S. cerevisiae deletion strains, locus YNR049C, strain mso1, active compounds read low 0.995 | S. cerevisiae deletion strains, locus YOR001W, strain rrp6, active compounds read low 1 | S. cerevisiae deletion strains, locus YOR070C, strain gyp1, active compounds read low 1 | S. cerevisiae deletion strains, locus YOR080W, strain dia2, active compounds read low 0.989 | S. cerevisiae deletion strains, locus YOR083W, strain WHI5, active compounds read low 1 | S. cerevisiae deletion strains, locus YOR106W, strain vam3, active compounds read low 1.02 | S. cerevisiae deletion strains, locus YOR231W, strain MKK1, active compounds read low 1.04 | S. cerevisiae deletion strains, locus YOR265W, strain rbl2, active compounds read low 1 | S. cerevisiae deletion strains, locus YOR270C, strain vph1, active compounds read low 0.977 | S. cerevisiae deletion strains, locus YOR290C, strain snf2, active compounds read low 0.979 | S. cerevisiae deletion strains, locus YPL051W, strain arl3, active compounds read low 1 | S. cerevisiae deletion strains, locus YPL078C, strain atp4, active compounds read low 0.991 | S. cerevisiae deletion strains, locus YPL106C, strain sse1, active compounds read low 1 | S. cerevisiae deletion strains, locus YPL240C, strain hsp82, active compounds read low 1.01 | S. cerevisiae deletion strains, locus YPL256C, strain CLN2, active compounds read low 1.03

Cc1nn(Cc2ccccc2Cl)c(=N)s1
inactive: S. cerevisiae deletion strains, locus YAL013W, strain DEP1, active compounds read low 1.01 | S. cerevisiae deletion strains, locus YBR229C, strain ROT2, active compounds read low 0.999 | [1] 0.992 | S. cerevisiae deletion strains, locus YDL101C, strain DUN1, active compounds read low 0.991 | S. cerevisiae deletion strains, locus YDL134C, strain PPH21, active compounds read low 0.978 | S. cerevisiae deletion strains, locus YDR150W, strain NUM1, active compounds read low 0.971 | S. cerevisiae deletion strains, locus YEL061C, strain CIN8, active compounds read low 1.02 | S. cerevisiae deletion strains, locus YGR078C, strain PAC10, active compounds read low 0.997 | S. cerevisiae deletion strains, locus YGR229C, strain SMI1, active compounds read low 0.985 | [2] 0.959 | S. cerevisiae deletion strains, locus YHR087W, strain rtc3, active compounds read low 0.972 | [3] 0.995 | S. cerevisiae deletion strains, locus YJR043C, strain POL32, active compounds read low 0.991 | S. cerevisiae deletion strains, locus YJR075W, strain HOC1, active compounds read low 0.99 | S. cerevisiae deletion strains, locus YLR039C, strain RIC1, active compounds read low 0.939 | S. cerevisiae deletion strains, locus YLR058C, strain SHM2 (second series), active compounds read low 1.01 | S. cerevisiae deletion strains, locus YLR085C, strain ARP6, active compounds read low 1.03 | S. cerevisiae deletion strains, locus YLR262C, strain YPT6, active compounds read low 0.954 | S. cerevisiae deletion strains, locus YML094W, strain GIM5, active compounds read low 1.04 | S. cerevisiae deletion strains, locus YMR219W, strain ESC1, active compounds read low 0.998 | S. cerevisiae deletion strains, locus YMR263W, strain SAP30, active compounds read low 1 | S. cerevisiae deletion strains, locus YMR307W, strain GAS1, active compounds read low 0.981 | S. cerevisiae deletion strains, locus YNL153C, strain GIM3, active compounds read low 1.02 | S. cerevisiae deletion strains, locus YNL298W, strain CLA4 (second series), active compounds read low 0.932 | S. cerevisiae deletion strains, locus YNL322C, strain KRE1, active compounds read low 0.985 | S. cerevisiae deletion strains, locus YNR030W, strain Alg12, active compounds read low 0.988 | S. cerevisiae deletion strains, locus YOL006C, strain TOP1, active compounds read low 0.939 | S. cerevisiae deletion strains, locus YPL055C, strain LGE1, active compounds read low 1.06 | S. cerevisiae deletion strains, locus YPL241C, strain CIN2, active compounds read low 0.993 | S. cerevisiae deletion strains, locus YPR135W, strain CTF4, active compounds read low 0.972 | S. cerevisiae strains, strain wild type, active compounds read low 0.96
